# aDG glyco act: activators of alpha-DG glycosylation, primary screen, uHTS, Pro5-aDG cells, AlphaScreen; activation, % at 10 µM; 0.22% of 360,000 active; alpha-DG glycosylation AlphaScreen (IIH6); 0% Pro5, 100% B10-LARGE cell signal;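 active means activation of at least 8% versus controls, or a plate z-score of at least 8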;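 further: Pro5 are CHO cells carrying HIG-tagged alpha-DG that lacks glycosylation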
# FAS-TE inh: FAS thioesterase domain inhibitors, primary screen, biochemical, fluorescence intensity, uHTS. AID 602261, 2012. recombinant FAS-TE, OMFH fluorogenic substrate, fluorescence endpoint. inhibition, % at 15 µM. 0.67% of 360,000 active. Fatty acid synthase (Homo sapiens), P49327;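 active means compounds whose normalised, plate-corrected inhibition of enzyme fluorescence in the single-dose primary screen is 50% or more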;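 further: 0% = DMSO with enzyme and 100% = substrate without enzyme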
# Target sequence (P49327 whole entry, looked up, the tested form may be a part): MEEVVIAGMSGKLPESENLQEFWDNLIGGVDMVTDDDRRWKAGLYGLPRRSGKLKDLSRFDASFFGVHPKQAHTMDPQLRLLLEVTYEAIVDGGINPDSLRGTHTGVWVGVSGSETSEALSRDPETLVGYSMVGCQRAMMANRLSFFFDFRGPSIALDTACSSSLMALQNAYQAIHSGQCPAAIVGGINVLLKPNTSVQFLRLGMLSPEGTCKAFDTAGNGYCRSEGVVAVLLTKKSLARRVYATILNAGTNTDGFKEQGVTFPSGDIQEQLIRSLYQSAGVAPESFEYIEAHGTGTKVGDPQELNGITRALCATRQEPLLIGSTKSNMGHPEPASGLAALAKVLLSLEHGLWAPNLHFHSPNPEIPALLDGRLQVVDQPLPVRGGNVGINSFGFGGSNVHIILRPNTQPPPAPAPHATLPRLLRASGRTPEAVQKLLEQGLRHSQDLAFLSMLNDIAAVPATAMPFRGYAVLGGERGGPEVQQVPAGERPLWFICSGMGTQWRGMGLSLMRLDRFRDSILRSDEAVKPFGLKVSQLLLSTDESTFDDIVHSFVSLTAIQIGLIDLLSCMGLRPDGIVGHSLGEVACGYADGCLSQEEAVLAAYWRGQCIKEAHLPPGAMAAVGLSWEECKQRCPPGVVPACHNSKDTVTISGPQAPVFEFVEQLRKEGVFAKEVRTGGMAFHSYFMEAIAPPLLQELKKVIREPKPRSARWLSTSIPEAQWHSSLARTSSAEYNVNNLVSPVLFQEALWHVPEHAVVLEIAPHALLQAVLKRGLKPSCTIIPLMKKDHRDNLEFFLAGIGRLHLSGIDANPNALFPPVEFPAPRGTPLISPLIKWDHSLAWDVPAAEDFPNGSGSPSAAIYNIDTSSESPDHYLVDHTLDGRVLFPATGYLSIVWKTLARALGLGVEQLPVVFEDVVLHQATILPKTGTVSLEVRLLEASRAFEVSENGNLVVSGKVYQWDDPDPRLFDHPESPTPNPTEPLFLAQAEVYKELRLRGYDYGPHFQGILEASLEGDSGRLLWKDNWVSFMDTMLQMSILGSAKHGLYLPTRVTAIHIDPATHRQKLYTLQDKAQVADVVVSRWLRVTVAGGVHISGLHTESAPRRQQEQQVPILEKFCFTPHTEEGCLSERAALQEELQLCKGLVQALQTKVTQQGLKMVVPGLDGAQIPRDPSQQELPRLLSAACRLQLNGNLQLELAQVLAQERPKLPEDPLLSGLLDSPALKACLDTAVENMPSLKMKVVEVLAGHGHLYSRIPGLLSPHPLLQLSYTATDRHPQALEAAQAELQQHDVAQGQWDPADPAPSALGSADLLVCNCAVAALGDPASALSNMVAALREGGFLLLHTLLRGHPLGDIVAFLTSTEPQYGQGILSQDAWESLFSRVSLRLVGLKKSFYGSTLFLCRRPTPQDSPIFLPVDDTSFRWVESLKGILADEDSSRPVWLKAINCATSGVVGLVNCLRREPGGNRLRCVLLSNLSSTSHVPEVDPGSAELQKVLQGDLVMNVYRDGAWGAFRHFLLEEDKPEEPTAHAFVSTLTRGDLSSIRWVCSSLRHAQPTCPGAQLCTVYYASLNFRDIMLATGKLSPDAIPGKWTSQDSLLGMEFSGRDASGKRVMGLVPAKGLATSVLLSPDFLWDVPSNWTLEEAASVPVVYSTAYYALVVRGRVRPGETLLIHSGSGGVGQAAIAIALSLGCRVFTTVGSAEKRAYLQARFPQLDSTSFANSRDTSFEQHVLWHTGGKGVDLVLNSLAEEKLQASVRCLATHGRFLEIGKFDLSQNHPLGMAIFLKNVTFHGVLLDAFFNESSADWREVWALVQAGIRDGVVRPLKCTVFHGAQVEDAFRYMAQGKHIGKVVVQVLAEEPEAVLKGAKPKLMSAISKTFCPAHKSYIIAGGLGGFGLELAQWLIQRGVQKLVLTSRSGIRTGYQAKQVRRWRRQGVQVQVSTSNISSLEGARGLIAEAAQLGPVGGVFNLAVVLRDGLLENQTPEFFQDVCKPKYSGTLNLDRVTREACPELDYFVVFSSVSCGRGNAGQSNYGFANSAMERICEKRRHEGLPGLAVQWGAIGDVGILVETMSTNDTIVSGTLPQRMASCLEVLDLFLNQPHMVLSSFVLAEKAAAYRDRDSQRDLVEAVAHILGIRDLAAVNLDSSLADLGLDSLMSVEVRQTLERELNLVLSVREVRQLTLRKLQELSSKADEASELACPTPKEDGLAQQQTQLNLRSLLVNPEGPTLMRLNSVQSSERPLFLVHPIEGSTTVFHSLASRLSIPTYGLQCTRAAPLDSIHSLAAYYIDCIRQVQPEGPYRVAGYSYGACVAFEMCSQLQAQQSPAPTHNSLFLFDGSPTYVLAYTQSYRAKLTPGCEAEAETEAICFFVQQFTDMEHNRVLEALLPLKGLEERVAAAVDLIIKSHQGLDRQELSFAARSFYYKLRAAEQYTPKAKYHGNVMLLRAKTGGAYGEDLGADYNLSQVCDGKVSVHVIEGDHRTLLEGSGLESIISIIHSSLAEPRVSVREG
# CRFR2-BP antag: antagonists of CRF-BP/CRF-R2 complex, primary screen, cell-based, HEK293, calcium dye fluorescence, uHTS. inhibition, % at 11.8 µM. 0.59% of 350,000 active. CRF-induced calcium fluorescence. AID 588475, 2011;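 active means inhibition of the ligand-induced calcium signal above about 50% at the single tested concentration, limit read from the data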
# CRFBP-R2 agonist: agonists of CRF-BP/CRF-R2 complex, primary screen, cell-based, HEK293, calcium dye fluorescence, uHTS; calcium dye fluorescence (FLIPR); percent of saturating CRF peptide response; activation, % at 13.2 µM; 0.46% of 350,000 active; AID 588473, 2011;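 active means activation of at least 50%, plus an integration ratio under a set limit after plate pattern correction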;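 further: plate controls were neutral control wells without compound for no effect and CRF at EC100 for full effect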
# H9c2 protect: cardioprotection against H2O2-induced cell death, primary screen, uHTS, H9c2 cells, ATPLite luminescence; H9c2 cardiomyocytes, H2O2 injury protection, 2 h; protection from H2O2 cell death, % at 20 µM; 0.63% of 360,000 active; AID 588492, 2011;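 active means compounds giving at least 50% protection of heart cells from peroxide-induced death in the single-dose screen, raw or plate-pattern-corrected value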;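 further: 0% = DMSO wells with peroxide and 100% = DMSO wells without peroxide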
# PfG6PD inh: PfG6PD enzyme inhibitors, primary screen, biochemical, fluorescence intensity, uHTS; inhibition, % at 20 µM; glucose-6-phosphate dehydrogenase-6-phosphogluconolactonase (Plasmodium falciparum 3D7); PfGluPho enzyme, NADPH resazurin-diaphorase fluorescence; 0.78% of 350,000 active;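 active means inhibition reaching at least a set limit at 20 µM in the primary screen, cut at about 59% in these data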;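 further: 0% = DMSO wells with substrate and 100% = DMSO wells lacking glucose-6-phosphate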
# Numbers without * were called inactive; . = no result given. The list is not random: actives were taken first. Their share in the collection is about 3.2%.
SMILES,aDG glyco act,FAS-TE inh,CRFR2-BP antag,CRFBP-R2 agonist,H9c2 protect,PfG6PD inh
CC(=O)Nc1nc(C)c(-c2csc(Nc3ccc(O)cc3)n2)s1,0,5,-23,-3,-8,49
COc1cc([N+](=O)[O-])cc(/C=N/NC(=O)C(C)Nc2cccc(C)c2)c1O (stereo unspecified),0,36,1,-3,30,-25
O=C(c1ccc2c(=O)n(Cc3ccccc3Cl)c(=S)[nH]c2c1)N1CCCC1,0,0,4,1,-2,-5
CCc1nc2ccc(C(=O)NC3CCN(Cc4ccccc4)CC3)cn2c1N(C)Cc1cccs1,2,0,.,.,7,.
COc1ccc(CN(CC(=O)NCc2ccccc2)C(=O)CCC(=O)Nc2cc(C)ccn2)cc1,0,-1,-5,-1,-2,0
Nc1ccc2cc3[nH]c4cc(N)ccc4c3nc2c1,0,-142,-130,175*,-9,45
CCCNC(=O)C1(C)CCN(Cc2cc3ccccc3o2)C1 (stereo unspecified),0,-6,.,.,0,.
COc1ccc(-c2sc3ccccc3c2-c2ccc(OCCN(C)C)cc2)cc1,4,32,-12,3,-11,12
O=S(=O)(NC1CCCCC1N1CCOCC1)c1ccc(Cl)cc1 (stereo unspecified),0,-2,-131,133*,9,7
CC(C)(C)OC(=O)NCCCC[C@H](NC(=O)c1[nH]cnc1C(=O)N[C@@H](Cc1ccccc1)C(=O)OC(C)(C)C)C(=O)OC(C)(C)C,1,21,2,5,3,31
O=C(NC(C(=O)N/N=C/c1ccncc1)c1n[nH]c(=O)c2ccccc12)c1ccccc1 (stereo unspecified),0,-3,4,-1,5,6
COc1cc(/C=C2/C(=O)ON=C2c2ccccc2)ccc1O,0,-13,56*,4,5,-2
CCOC(=O)COc1cc(OCC(=O)OCC)c2c3c(c(=O)oc2c1)CCCC3,0,17,2,0,64*,14
COc1cccc(/C=N/NC(=O)CNC(=O)/C=C\c2ccccc2)c1O,0,2,-12,-1,52*,-25
Cn1cc([N+](=O)[O-])c(C(=O)NNC(=O)c2ccc([N+](=O)[O-])cc2Cl)n1,0,-1,5,-1,-3,4
Nc1ncnc2c1ncn2[C@@H]1O[C@H](C(=O)N(CCC2=CCCCC2)CC2CC2)[C@@H](O)[C@H]1O,0,-7,.,.,-5,.
Cc1cc(NS(=O)(=O)c2c(C(=O)N3CCOCC3)c(C)n(C)c2C)ccc1Br,0,2,92*,-1,-1,4
COc1cc(C(=O)Nc2cc3c(cc2N2CCCCC2)n(C)c(=O)n3C)cc(OC)c1OC,0,4,1,0,53*,47
Cc1c(C(=O)Nc2c(F)cccc2F)sc2ncn(CC(=O)N3CCCCC3)c(=O)c12,0,-4,78*,-1,-2,-4
O=C(CN1CCN(C(=O)C2COc3ccccc3O2)CC1)Nc1ccccc1 (stereo unspecified),0,-3,1,-3,0,0
O=c1[nH]c2ccccc2c(O)c1-[n+]1ccccc1,0,-7,2,-1,2,40
Cc1cc2occ(CC(=O)N(CCC(C)C)c3c(N)n(Cc4ccccc4)c(=O)[nH]c3=O)c2cc1C,0,-8,-1,2,4,-11
COc1ccc(OC)c(N(CC(=O)Nc2cccnc2)S(=O)(=O)c2ccc(C)cc2)c1,0,-1,0,-2,19,5
Cc1cc(C)nc(NC(=O)Cc2cccs2)n1,0,-7,7,-1,6,-5
CC(=O)c1ccc(NC(=O)CN2CCN(S(=O)(=O)c3ccc4ccccc4c3)CC2)cc1,0,22,6,1,-3,-1
SMILES,aDG glyco act,FAS-TE inh,CRFR2-BP antag,CRFBP-R2 agonist,H9c2 protect,PfG6PD inh
CSc1ccccc1NC(=O)COC(=O)c1c[nH]c(=O)[nH]c1=O,0,-8,-60,112*,-5,-2
COc1ccccc1CNC(=O)CCS(=O)(=O)c1ccc2c(c1)CCN2C(C)=O,5.3*,-3,-12,0,-2,4
COc1ccc2oc(C(=O)NCCC(C)C)c(C)c2c1,0,9,79*,1,-4,7
CCCC(=O)Nc1ccc(-c2nc3cc(C)c(C)cc3o2)c(O)c1,0,-6,75*,3,-10,-12
NC(=O)CS(=O)(=O)c1nc2ccccc2n1Cc1ccccc1F,0,-1,118*,2,0,-3
CCSc1ccc(-c2cccc([N+](=O)[O-])c2)nn1,0,46,-2,-5,-1,4
O=C(NCCc1ccccc1)c1cccc2c1C(=O)c1ccc(N3CCOCC3)cc1S2(=O)=O,0,-8,-1,26,18,-15
COc1cc(/C=C2/C(=O)NN(c3cccc(C)c3)C2=O)ccc1OC(=O)c1ccco1,0,-7,-234,54*,3,-21
O=C(CSc1ccccc1)N(c1ccc(Br)cc1)c1nccs1,0,36,50*,0,-10,5
O=C(N/N=C/c1ccc(O)cc1O)c1ccc(CN2C(=O)c3cccc4cccc2c34)cc1,1,12,25,0,52*,38
Cc1cccc(C(=O)NCCc2ccccc2)c1,0,-4,12,-1,-3,-2
O=C1c2cc(Br)ccc2N(Cc2ccc(Br)cc2)S(=O)(=O)C1c1cc(Cl)c(Cl)cc1[N+](=O)[O-] (stereo unspecified),0,82*,30,-1,8,-11
Cn1c2c(c(=O)n(C)c1=O)C(c1ccccc1F)C(C#N)=C(N)O2 (stereo unspecified),1,-5,-12,0,3,-28
Cc1onc(-c2ccccc2Cl)c1C(=O)N/N=C(\N)COc1ccc(Cl)cc1,0,-1,-6,-2,60*,-37
Cc1nc2ccccc2c2c(N)c3ccccc3n12,0,-4,1,-1,66*,33
Cc1sc2nc(CSCC(=O)N(CCC#N)c3ccccc3F)[nH]c(=O)c2c1C,0,-6,7,-1,59*,10
O=C(Nc1cc(S(=O)(=O)N2CCOCC2)ccc1Cl)C(=O)c1c(-c2ccccc2)cc2ccccn12,0,76*,4,1,3,10
O=C(O)C1=NN(c2cc(Cl)c(S(=O)(=O)O)cc2Cl)C(=O)C1,0,-9,9,-3,0,-11
O=C(COc1ccc2ccccc2c1)Nc1cccc(C(=O)Nc2ccccc2C(=O)O)c1,0,32,59*,0,6,-35
CN(C)c1ccc(/C=C2\Oc3ccc(C#Cc4cccc(N)c4)cc3C2=O)cc1,0,-117,-40,80*,-4,12
COc1cccc(-c2sc3ccc(OC)cc3c2-c2ccc(OCCN(C)C)cc2)c1,8.6*,23,3,11,-11,4

# High-throughput results from PubChem.
